Measured values from PubChem BioAssay (NCI).
The panel holds about 83,000 compounds, 20% with a hit somewhere; the sample as a whole holds those more often.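 Each cell line was grown in a 96-well plate and treated with one concentration of compound for 48 hours. Values below 10 were considered active.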 The source made the active and inactive calls.

Legend:
Test in all cases: NCI-60 one-dose screen, 48 h (100 = growth as untreated, 0 = no growth, -100 = all killed)
Details in all cases: 10 µM unless noted
DU-145 prostate = test system: DU-145 prostate
K-562 leukemia = test system: K-562 leukemia
MALME-3M melanoma = test system: MALME-3M melanoma
MDA-MB-231 breast = test system: MDA-MB-231 breast
RXF 393 renal = test system: RXF 393 renal
SF-268 CNS = test system: SF-268 CNS
SF-295 CNS = test system: SF-295 CNS
SF-539 CNS = test system: SF-539 CNS
UACC-257 melanoma = test system: UACC-257 melanoma
M14 melanoma = test system: M14 melanoma
HCT-15 colon = test system: HCT-15 colon
HT29 colon = test system: HT29 colon
SNB-75 CNS = test system: SNB-75 CNS
SNB-19 CNS = test system: SNB-19 CNS
U251 CNS = test system: U251 CNS
PC-3 prostate = test system: PC-3 prostate
SK-MEL-5 melanoma = test system: SK-MEL-5 melanoma
UACC-62 melanoma = test system: UACC-62 melanoma
LOX IMVI melanoma = test system: LOX IMVI melanoma
SK-MEL-28 melanoma = test system: SK-MEL-28 melanoma

Measured: growth

COC(=O)CC[C@@H]1O[C@@H](c2cccc(C(F)(F)F)c2)[C@@H](O)[C@H]1O
inactive: DU-145 prostate 103% | K-562 leukemia 112% | MALME-3M melanoma 99.1% | MDA-MB-231 breast 108% | RXF 393 renal 95.3% | SF-268 CNS 101% | SF-295 CNS 104% | SF-539 CNS 97.2% | UACC-257 melanoma 106% | M14 melanoma 102% | HCT-15 colon 101% | HT29 colon 97.8% | SNB-75 CNS 92.5% | SNB-19 CNS 107% | U251 CNS 102% | PC-3 prostate 97.8% | SK-MEL-5 melanoma 98% | UACC-62 melanoma 104% | LOX IMVI melanoma 97.4% | SK-MEL-28 melanoma 105%

Nc1ncnc2c1N=C(c1ccc(Br)cc1)CC(c1cccc(Nc3ccnc4cc(C(F)(F)F)ccc34)c1)N2 (centres undefined)
inactive: DU-145 prostate 85.6% | K-562 leukemia 23% | MALME-3M melanoma 76.8% | MDA-MB-231 breast 55.9% | RXF 393 renal 38.5% | SF-268 CNS 55.5% | SF-295 CNS 52.2% | SF-539 CNS 70.8% | UACC-257 melanoma 66.6% | M14 melanoma 60.1% | HCT-15 colon 27.2% | HT29 colon 26.4% | SNB-75 CNS 66.2% | SNB-19 CNS 70.6% | U251 CNS 51% | PC-3 prostate 39% | SK-MEL-5 melanoma 49.5% | UACC-62 melanoma 74.3% | LOX IMVI melanoma 63.3% | SK-MEL-28 melanoma 72.2%

O=C1/C(=C/c2ccc([N+](=O)[O-])cc2)COc2ccc(O)cc21
inactive: DU-145 prostate 92.6% | K-562 leukemia 11.2% | MALME-3M melanoma 96.1% | MDA-MB-231 breast 80.8% | RXF 393 renal 98.9% | SF-268 CNS 84% | SF-295 CNS 98.6% | SF-539 CNS 94.5% | UACC-257 melanoma 106% | M14 melanoma 88.2% | HCT-15 colon 28.3% | SNB-75 CNS 83.4% | SNB-19 CNS 91.4% | U251 CNS 66.1% | PC-3 prostate 88.3% | SK-MEL-5 melanoma 94% | SK-MEL-28 melanoma 108%
active: HT29 colon 4.43% | LOX IMVI melanoma 1.76%

CCn1cc(C(=O)NNC(=S)Nc2ccc(C)cc2)c(=O)c2ccc(C)nc21
inactive: DU-145 prostate 108% | K-562 leukemia 99% | MALME-3M melanoma 103% | MDA-MB-231 breast 93.5% | RXF 393 renal 104% | SF-268 CNS 103% | SF-295 CNS 102% | SF-539 CNS 102% | UACC-257 melanoma 94% | M14 melanoma 113% | HCT-15 colon 103% | HT29 colon 97.5% | SNB-75 CNS 97.3% | SNB-19 CNS 102% | U251 CNS 93.9% | PC-3 prostate 90.2% | SK-MEL-5 melanoma 101% | LOX IMVI melanoma 95.1% | SK-MEL-28 melanoma 105%

O=C(Nc1cccc(-c2ccc(N3CCOCC3)nn2)c1)Nc1cccc(C(F)(F)F)c1
inactive: DU-145 prostate 80.5% | K-562 leukemia 46.1% | MALME-3M melanoma 89.5% | MDA-MB-231 breast 80.1% | RXF 393 renal 81.5% | SF-268 CNS 91.2% | SF-295 CNS 52% | SF-539 CNS 89.1% | UACC-257 melanoma 69.7% | M14 melanoma 63.1% | HCT-15 colon 68.3% | HT29 colon 91.2% | SNB-75 CNS 111% | SNB-19 CNS 86.6% | U251 CNS 71.2% | PC-3 prostate 31.4% | SK-MEL-5 melanoma 41.9% | UACC-62 melanoma 43.2% | LOX IMVI melanoma 70.2% | SK-MEL-28 melanoma 88.7%

O=C1Nc2ccccc2/C1=C/c1nc2ccccc2c(=O)[nH]1
inactive: DU-145 prostate 99.3% | K-562 leukemia 86.2% | MALME-3M melanoma 92.8% | MDA-MB-231 breast 84.5% | RXF 393 renal 96% | SF-268 CNS 94.6% | SF-295 CNS 101% | SF-539 CNS 93.6% | UACC-257 melanoma 104% | M14 melanoma 82.2% | HCT-15 colon 72.6% | HT29 colon 105% | SNB-75 CNS 88.9% | SNB-19 CNS 95.5% | U251 CNS 96.3% | PC-3 prostate 77.7% | SK-MEL-5 melanoma 94.4% | UACC-62 melanoma 96.1% | LOX IMVI melanoma 82.1% | SK-MEL-28 melanoma 109%

CCN(CC)CCn1c2ccc(OC)cc2c2sc3cc(OC)ccc3c(=O)c21
inactive: DU-145 prostate 44.9% | MDA-MB-231 breast 40.5% | RXF 393 renal 12.7% | SF-268 CNS 38.5% | SF-295 CNS 18.9% | SF-539 CNS 22.7% | UACC-257 melanoma 41.3% | SNB-75 CNS 85.9% | SNB-19 CNS 28.9% | U251 CNS 20.5% | PC-3 prostate 25.6% | SK-MEL-5 melanoma 57% | UACC-62 melanoma 47.2% | SK-MEL-28 melanoma 29.7%
active: K-562 leukemia 4.61% | MALME-3M melanoma -27% | M14 melanoma -77.9% | HCT-15 colon 8.79% | HT29 colon 0.172% | LOX IMVI melanoma -75%

COc1ccc(-c2cc(-c3ccc(Cl)cc3)c(C#N)c(=O)n2Cc2ccc(C(=O)Nc3ccccc3N)cc2)cc1
inactive: DU-145 prostate 101% | K-562 leukemia 46.2% | MALME-3M melanoma 74.1% | MDA-MB-231 breast 67.2% | RXF 393 renal 54.5% | SF-268 CNS 73.4% | SF-295 CNS 61.1% | SF-539 CNS 74% | UACC-257 melanoma 105% | M14 melanoma 81.5% | HCT-15 colon 68.2% | HT29 colon 107% | SNB-75 CNS 55.9% | SNB-19 CNS 80.2% | U251 CNS 88.7% | PC-3 prostate 79.6% | SK-MEL-5 melanoma 80.9% | UACC-62 melanoma 49.5% | LOX IMVI melanoma 69.3% | SK-MEL-28 melanoma 70%

CC(=O)N1N=C(c2ccc(C(F)(F)F)c(F)c2)CC1c1[nH]c(C)c(C(=O)NCC(F)(F)F)c1C (centres undefined)
inactive: DU-145 prostate 85.5% | K-562 leukemia 97.6% | MALME-3M melanoma 43.5% | MDA-MB-231 breast 38.8% | RXF 393 renal 31% | SF-268 CNS 60.7% | SF-295 CNS 70.9% | SF-539 CNS 56.3% | UACC-257 melanoma 91.6% | M14 melanoma 78.8% | HCT-15 colon 95.3% | HT29 colon 78.5% | SNB-19 CNS 47.9% | U251 CNS 78.8% | PC-3 prostate 70.8% | SK-MEL-5 melanoma 81.7% | LOX IMVI melanoma 71.5% | SK-MEL-28 melanoma 69.8%
active: SNB-75 CNS -8.37%

CC(=O)Oc1ccc(N2C(=O)C(Cl)=C(Nc3cccc(C(F)(F)F)c3)C2=O)cc1
inactive: DU-145 prostate 101% | K-562 leukemia 90.4% | MALME-3M melanoma 102% | MDA-MB-231 breast 95.3% | RXF 393 renal 87% | SF-268 CNS 94.3% | SF-295 CNS 102% | SF-539 CNS 96.5% | UACC-257 melanoma 97.1% | M14 melanoma 105% | HCT-15 colon 84% | HT29 colon 104% | SNB-75 CNS 95.1% | SNB-19 CNS 93% | U251 CNS 97.4% | PC-3 prostate 96.3% | SK-MEL-5 melanoma 105% | UACC-62 melanoma 87.8% | LOX IMVI melanoma 88.7% | SK-MEL-28 melanoma 101%

O=c1scc(-c2ccc(C(F)(F)F)cc2)s1
inactive: DU-145 prostate 110% | K-562 leukemia 99.9% | MALME-3M melanoma 115% | MDA-MB-231 breast 104% | RXF 393 renal 87.4% | SF-268 CNS 100% | SF-295 CNS 85.6% | SF-539 CNS 111% | UACC-257 melanoma 82.9% | M14 melanoma 104% | HCT-15 colon 93.4% | HT29 colon 89.4% | SNB-75 CNS 63.5% | SNB-19 CNS 91.8% | U251 CNS 95.2% | PC-3 prostate 87.8% | SK-MEL-5 melanoma 97% | UACC-62 melanoma 84.1% | LOX IMVI melanoma 103% | SK-MEL-28 melanoma 102%

COc1cc2c(cc1OCCCN1CCN(CCCOc3cc4c(cc3OC)C(=O)N3CC(F)(F)C[C@H]3C=N4)CC1)N=C[C@@H]1CC(F)(F)CN1C2=O
inactive: DU-145 prostate 16.3% | K-562 leukemia 36.5% | MALME-3M melanoma 89% | MDA-MB-231 breast 85.3% | RXF 393 renal 86.2% | SF-268 CNS 14.6% | SF-295 CNS 30.6% | SF-539 CNS 51% | UACC-257 melanoma 85.3% | M14 melanoma 70.2% | HCT-15 colon 101% | HT29 colon 60.1% | SNB-19 CNS 47.2% | PC-3 prostate 68.5% | SK-MEL-5 melanoma 20.6% | LOX IMVI melanoma 12% | SK-MEL-28 melanoma 99.3%
active: SNB-75 CNS 2.55% | U251 CNS 7.49%

C=CCOC(=O)Nc1cccn([C@H](Cc2ccccc2)C(=O)NCCC(C)C)c1=O
inactive: DU-145 prostate 110% | K-562 leukemia 110% | MALME-3M melanoma 103% | MDA-MB-231 breast 101% | RXF 393 renal 110% | SF-268 CNS 106% | SF-295 CNS 94.5% | SF-539 CNS 109% | UACC-257 melanoma 102% | M14 melanoma 121% | HCT-15 colon 111% | HT29 colon 99.7% | SNB-75 CNS 91.1% | SNB-19 CNS 85.9% | U251 CNS 101% | PC-3 prostate 92.3% | SK-MEL-5 melanoma 102% | LOX IMVI melanoma 90.8% | SK-MEL-28 melanoma 97.6%

CC(C)c1ccc(-n2c(=S)[nH]c3sc4cc(O)ccc4c3c2=O)cc1
inactive: DU-145 prostate 104% | K-562 leukemia 107% | MALME-3M melanoma 87.1% | MDA-MB-231 breast 95.4% | RXF 393 renal 91.2% | SF-268 CNS 99.4% | SF-295 CNS 103% | SF-539 CNS 93.6% | UACC-257 melanoma 111% | M14 melanoma 94.6% | HCT-15 colon 97.7% | HT29 colon 113% | SNB-75 CNS 85.9% | SNB-19 CNS 90.4% | U251 CNS 103% | PC-3 prostate 100% | SK-MEL-5 melanoma 98.6% | LOX IMVI melanoma 96.9% | SK-MEL-28 melanoma 103%

CC(=O)O[C@H]1CC2CCC3C(CC[C@@]4(C)C3C[C@H]([N+]3(C)CCCCC3)[C@@H]4OC(C)=O)[C@@]2(C)C[C@@H]1N1CCCCC1 (some centres undefined)
inactive: DU-145 prostate 120% | K-562 leukemia 104% | MALME-3M melanoma 121% | MDA-MB-231 breast 91% | RXF 393 renal 113% | SF-268 CNS 115% | SF-295 CNS 96.4% | SF-539 CNS 110% | UACC-257 melanoma 98% | M14 melanoma 106% | HCT-15 colon 118% | HT29 colon 105% | SNB-75 CNS 99.6% | SNB-19 CNS 100% | U251 CNS 90.8% | PC-3 prostate 92.8% | SK-MEL-5 melanoma 112% | UACC-62 melanoma 92.6% | LOX IMVI melanoma 95.2% | SK-MEL-28 melanoma 108%
